In the library only some 6.6% were active in any assay of this set; here they are far more common.
KB-3-1 tox = qHTS assay for MDR1-selective chemotherapeutics: Primary screen using the parental adenocarcinoma cell KB-3-1. KB-3-1 viability, CellTiter-Glo ATP luminescence, 72 h. Potency, µM (doses to about 46.1 µM), usual class: cytotoxic. hit rate 1.4% among 400,000. AID 1347075, 2019; further: on the % scale 0 is the no-effect control and ±100 the full control effect; nearly all actives have a fitted effect of over 60% in size
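Parental KB-3-1 adenocarcinoma cells in phenol-red-free DMEM with 10% FBS were pin-treated with compounds at several concentrations, incubated 72 h at 37 °C, and viability read by CellTiter-Glo luminescence; concentration-effect curves were fitted after normalization.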
MCF10A rerep = A quantitative high throughput screen for small molecules that induce DNA re-replication in MCF 10a normal breast cells; MCF 10A DNA re-replication, Hoechst nuclear intensity, 48 h; Potency, µM (titrated, usually from 46.1 µM), without a hit: top-dose activity, positive = re-replication, hits mostly activators; hit rate 2.9% among 350,000; AID 624296, 2012; further: % of control where 0% means no effect; nearly all actives have a fitted effect of over 50% in size
KB-V1 MDR tox = qHTS assay for MDR1-selective chemotherapeutics: Primary screen using the drug-selected MDR subline cells KB-V1. KB-V1 MDR cells viability, CellTiter-Glo, 72 h. Potency, µM (highest dose often 46.1 µM), hits mostly cytotoxic. hit rate 3.4% among 400,000. AID 1347076, 2019; further: on the % scale 0 is the no-effect control and ±100 the full control effect; nearly all actives have a fitted effect of over 60% in size
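qHTS viability screen in drug-selected KB-V1 MDR cells: 72 h compound treatment at 37 degrees C, ATP luminescence end point.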
SW480 rereplic = A quantitative high throughput screen for small molecules that induce DNA re-replication in SW480 colon adenocarcinoma cells; Potency, µM (top dose mostly 46.1 µM), without a hit: top-dose re-replication activation, actives largely listed as activators; AID 624297, 2012; SW480 DNA re-replication, Hoechst DNA content imaging, 48 h; hit rate 1.8% among 340,000; further: % of control where 0% means no effect; nearly all actives have a fitted effect of over 55% in size
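Treated cells incubate 48 hr (37 C, 5% CO2), are stained 40 min with Hoechst, and nuclear fluorescence is enumerated; a rise in nuclei with high DNA signal marks re-replication.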
RGS4 inhibitor = Inhibitors of Regulator of G Protein Signaling (RGS) 4: qHTS. AID 504845, 2011. Transcreener GDP fluorescence polarization, RGS4-accelerated GTP hydrolysis. Regulator of G-protein signaling 4 (Homo sapiens), P49798. hit rate 0.039% among 390,000. Potency, µM (highest dose often 114 µM), for inactives: top-dose activity change, negative = inhibition, hits mostly inhibitors; further: on the % scale 0 is the no-effect control and ±100 the full control effect; nearly all actives have a fitted effect of over 75% in size
Target sequence (P49798 whole entry, looked up): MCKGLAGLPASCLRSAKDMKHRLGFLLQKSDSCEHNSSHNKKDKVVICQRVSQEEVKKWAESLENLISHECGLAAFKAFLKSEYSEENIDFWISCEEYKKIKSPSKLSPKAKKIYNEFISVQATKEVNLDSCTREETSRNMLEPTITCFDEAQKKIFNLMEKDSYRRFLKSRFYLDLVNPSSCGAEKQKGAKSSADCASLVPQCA
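MLSMR compounds (23 nl, pin-transferred) preincubated 10 min at room temperature with a 500nM (2x) first reagent, then RGS4 at 900nM (2x) plus Transcreener GDP mix added; fluorescence polarization (620/688 nm) read before and after 90 min at 30 °C.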
PTAP TSG101 blk = qHTS Assay for Iinhibitors of HIV-1 Budding by Blocking the Interaction of PTAP/TSG101; Tumor susceptibility gene 101 protein (Homo sapiens), Q99816; Fluorescence polarization, FITC-PTAP peptide / Tsg101 binding; AID 493005, 2010; 340,000 tested, under 10 active; Potency, µM (doses to about 115 µM), inactives show at the top dose activity change, negative = inhibition, most hits filed as inhibitors; active means well fitted inhibition curve with a large enough effect in the main read-out, with a control signal flat, not every such curve was filed as active; inconclusive means small, poorly fitted or top-dose-only effect, or effect the other way, or a change in a side signal; inactive means no such curve, though single readings can be large or run the other way; further: % of control where 0% means no effect
Target sequence (Q99816 whole entry, looked up): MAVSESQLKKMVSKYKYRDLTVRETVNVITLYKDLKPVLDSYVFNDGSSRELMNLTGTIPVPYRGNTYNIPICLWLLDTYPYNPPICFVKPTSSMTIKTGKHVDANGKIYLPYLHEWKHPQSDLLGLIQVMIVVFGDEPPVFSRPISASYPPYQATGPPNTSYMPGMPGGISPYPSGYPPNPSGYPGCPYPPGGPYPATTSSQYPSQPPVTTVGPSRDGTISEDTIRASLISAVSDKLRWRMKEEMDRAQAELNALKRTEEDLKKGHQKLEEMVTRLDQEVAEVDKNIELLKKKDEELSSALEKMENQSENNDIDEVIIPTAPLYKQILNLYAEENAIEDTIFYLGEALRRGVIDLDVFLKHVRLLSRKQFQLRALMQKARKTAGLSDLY
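Compounds were pin-transferred onto Tsg101 binding domain (10 uM final) in HEPES pH 7.5 buffer, then FITC-PTAP peptide was added at 50 nM final. After 20 min at RT, polarization reported peptide displacement across a qHTS concentration series.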
* hit, by the source's call; ! = not confirmed by another sample; [ ] = another dose, or the depositor's remark. Unless noted, the call rests on the fitted dose curve; in most records, active means well fitted curve in the direction sought with a large enough effect; inconclusive means small, poorly fitted or top-dose-only effect, or another doubt; inactive means no such curve, though single readings can be large; an effect the other way counts as inactive or inconclusive. Potency means the concentration at half of the fitted maximal effect.

For CCC(=O)Nc1nonc1-c1nc2ccccc2n1Cc1ccc(Cl)c(Cl)c1 the results were KB-3-1 tox inactive, MCF10A rerep 5.2µM*, KB-V1 MDR tox inactive, SW480 rereplic 0%, RGS4 inhibitor -5% and PTAP TSG101 blk 3%.
O=c1cc(CCl)nc2sc3ccccc3n12 was read as KB-3-1 tox inconclusive, MCF10A rerep inconclusive, KB-V1 MDR tox inactive, SW480 rereplic inconclusive, RGS4 inhibitor -15% and PTAP TSG101 blk -7%.
`CCCCCCCC/C=C\CCCCCCCC(=O)O` gave KB-3-1 tox inactive, MCF10A rerep 30µM*!, KB-V1 MDR tox inactive, SW480 rereplic 3%, RGS4 inhibitor -17% and PTAP TSG101 blk -5%.
`COc1ccccc1N1CCN(S(=O)(=O)CCNC(=O)COc2ccc(C(C)C)cc2)CC1` gave RGS4 inhibitor -18%.
COc1ccc2c(c1)/C(=C\c1cccc(/C=C3/C(=O)Nc4ccc(OC)cc43)n1)C(=O)N2 was read as KB-3-1 tox 1.8µM*, MCF10A rerep inconclusive, KB-V1 MDR tox inactive, SW480 rereplic 2.9µM*, RGS4 inhibitor inconclusive and PTAP TSG101 blk -2%.
For COc1ccc(C2CC(c3ccccc3OC(C)=O)=NN2C(=O)/C=C/c2ccccc2)cc1OC (configuration not stated) the results were KB-3-1 tox inconclusive, MCF10A rerep 12%, KB-V1 MDR tox inconclusive, SW480 rereplic -1%, RGS4 inhibitor 2% and PTAP TSG101 blk -1%.
`COc1ccc(/C=C/c2nc3ccccc3n2C)cc1` gave KB-3-1 tox 5.2µM*, MCF10A rerep 15%, KB-V1 MDR tox 4.1µM*, SW480 rereplic 1%, RGS4 inhibitor -15% and PTAP TSG101 blk -1%.
CCOC(=O)c1ccc(NCc2ccc3c(c2)OCO3)cc1 was read as KB-3-1 tox inactive, MCF10A rerep inconclusive, KB-V1 MDR tox 21µM*, SW480 rereplic inconclusive, RGS4 inhibitor 14% and PTAP TSG101 blk -1%.
For CC(NC(=O)COc1ccc(-c2nnco2)cc1)c1ccc(Cl)cc1Cl (configuration not stated) the results were KB-3-1 tox inconclusive, MCF10A rerep 5%, KB-V1 MDR tox 21µM*, RGS4 inhibitor 6% and PTAP TSG101 blk -1%.
Cc1ncoc1C(=O)Nc1ccc2c(c1)OCCO2 was read as KB-3-1 tox inconclusive, MCF10A rerep -8%, KB-V1 MDR tox inactive, SW480 rereplic -5%, RGS4 inhibitor 11% and PTAP TSG101 blk -12%.
`O=C(NCC(c1cccnc1)N1CCc2ccccc2C1)C(=O)Nc1cccc(Cl)c1` (configuration not stated) gave KB-3-1 tox inactive, KB-V1 MDR tox inactive and RGS4 inhibitor 7%.
Screening CCOc1ccccc1/C=C/c1onc(C)c1S(=O)(=O)N1CCC(C(=O)N2CCCCCC2)CC1 returned KB-3-1 tox inconclusive, MCF10A rerep 18µM*, KB-V1 MDR tox inactive, SW480 rereplic -8%, RGS4 inhibitor 12% and PTAP TSG101 blk 2%.
CCN(CC)c1ccc(-c2nnc(SCC(=O)NCc3ccco3)n2C)cc1 was read as KB-3-1 tox inactive and KB-V1 MDR tox inactive.
For CC(=O)N1c2ccc(S(=O)(=O)N3c4ccccc4CC3C)cc2CC1C (configuration not stated) the results were KB-3-1 tox inactive, MCF10A rerep -7%, KB-V1 MDR tox inactive, SW480 rereplic -10%, RGS4 inhibitor 12% and PTAP TSG101 blk 0%.
`O=C(COc1ccccc1-c1ccccc1)N/N=C/c1cccc2ccccc12` gave KB-3-1 tox 1.3µM*, MCF10A rerep 0.46µM*, KB-V1 MDR tox 0.92µM*, SW480 rereplic inconclusive, RGS4 inhibitor -5% and PTAP TSG101 blk 0%.
`Cc1ccc(C2(C)NC(=O)N(CC(=O)c3ccc(Cl)s3)C2=O)cc1` (configuration not stated) gave KB-3-1 tox inactive, MCF10A rerep 0%, KB-V1 MDR tox 21µM*, SW480 rereplic -3%, RGS4 inhibitor 7% and PTAP TSG101 blk 2%.
CCOC(=O)c1cnc(SC)nc1Nc1cccc2ccccc12 was read as KB-3-1 tox inactive, MCF10A rerep inconclusive, KB-V1 MDR tox 12µM*, SW480 rereplic 7%, RGS4 inhibitor -32% and PTAP TSG101 blk -11%.
For CC(=O)c1ccc(-c2ccc([C@H]3[C@H]4C=CC[C@@H](C)[C@@H]4C(=O)N3Cc3ccccc3)c(F)c2)cc1 the results were KB-3-1 tox inconclusive, MCF10A rerep inconclusive, KB-V1 MDR tox 21µM*, SW480 rereplic -17%[9.22 µM], RGS4 inhibitor 5% and PTAP TSG101 blk -5%.
For COC(=O)c1ccc(-c2ccc(OC)c(C3C4C=CCC(C)C4C(=O)N3Cc3ccccc3)c2)cc1 (configuration not stated) the results were RGS4 inhibitor -5%.
`CCC1CCCCN1C(=O)COC(=O)c1cc(=O)[nH]c2ccccc12` (configuration not stated) gave KB-3-1 tox inactive, MCF10A rerep 0%, KB-V1 MDR tox 18µM*, SW480 rereplic -5%, RGS4 inhibitor -22% and PTAP TSG101 blk -1%.
For COc1ccc(-n2nc3ccc(N)cc3n2)cc1Cl the results were KB-3-1 tox inactive, MCF10A rerep inconclusive, KB-V1 MDR tox inactive, SW480 rereplic 21µM*, RGS4 inhibitor -19% and PTAP TSG101 blk -7%.
Screening O=C1C(Cc2cccc([N+](=O)[O-])c2)SC(=Nc2ccccc2)N1c1ccccc1 (configuration not stated) returned KB-3-1 tox inactive, MCF10A rerep inconclusive, KB-V1 MDR tox 21µM*, SW480 rereplic 21%, RGS4 inhibitor -27% and PTAP TSG101 blk 4%.
CCN(C1CCCCC1)S(=O)(=O)CCNC(=O)c1ccc2c(c1)OCO2 was read as KB-3-1 tox inactive, MCF10A rerep 4%, KB-V1 MDR tox inactive, SW480 rereplic 0%, RGS4 inhibitor -34% and PTAP TSG101 blk -6%.
For CC[C@H](C)[C@@H]1OC(=O)[C@@H](C)[C@@H](CC)NC(=O)[C@H](C)N(C)C(=O)C(C)(C)C(=O)C(C)NC(=O)[C@H](Cc2ccccc2)N(C)C(=O)[C@H](C(C)C)N(C)C(=O)CNC(=O)[C@H](CC(C)C)N(C)C(=O)CNC1=O (some centres not stated) the results were KB-3-1 tox 1.2µM* and KB-V1 MDR tox inactive.
For O=C(Cc1ccc(Cl)cc1)Nc1ncc([N+](=O)[O-])s1 the results were KB-3-1 tox inactive, MCF10A rerep inconclusive, KB-V1 MDR tox inconclusive, SW480 rereplic -4%, RGS4 inhibitor -18% and PTAP TSG101 blk 0%.
CC(C)(C)NC(=O)N1CCN(S(=O)(=O)c2ccc3c(c2)CCC3)CC1 was read as KB-3-1 tox inactive, MCF10A rerep 7%, KB-V1 MDR tox inactive, SW480 rereplic 11%, RGS4 inhibitor 2% and PTAP TSG101 blk 5%.
